Drawing on PubChem BioAssay AID624351 (Southern Research Specialized Biocontainment Screening …, 2012), this text covers IC50 and inhibition for 56 molecules.

About 1,400 (58%) of roughly 2,400 compounds were called active. So high a share suggests a set chosen from earlier hits. Some of the results follow. Values without a mark were called inactive.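 Rule for the calls: active = inhibition of 30% or more at any tested dose; inconclusive = primary hits over the limit that were never retested; inactive = the rest.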

A word on the IC50: it is the point on the concentration scale where inhibition reaches its midpoint. The term inhibition denotes the drop in the measured response relative to a control, in per cent.

A short description of the test: ADP Hunter readout inhibition without MgcRacGAP – biochemical, coupled enzyme counter-screen, artefact control for MgcRacGAP inhibitor project, dose response (AID 624351).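 For inhibition: 0% = median positive control wells and 100% = median negative control wells.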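 Note: signal is the ADP detection kit reading of free GDP without any GAP enzyme.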 The conditions noted are these: fluorescence, no MgcRacGAP; series mostly up to 80 µM.
Regarding `N#CC1=C(S)N(c2ccccc2)C(c2cccs2)NC1=O` (stereo unspecified), the IC50 entry is “inactive”.
Same read-out and setting: the value for `COc1cc(-c2cc(-c3ccc(F)cc3)nc(N)c2C#N)ccc1O` was “inactive”; that for `COc1ccc2cc(CNCCOCCOCCNCc3ccc4cc(OC)ccc4c3)ccc2c1` was “inactive”; that for `O=c1cc(-c2ccc(O)c(O)c2)oc2cc(O)c(C3OC(CO)C(O)C(O)C3O)c(O)c12` (stereo unspecified) was 45.9 µM (active).
On the same count and under the same terms, the value for `Oc1ccc(NCc2ccc(OCc3ccccc3)cc2)cc1` was “inactive”; that for `Cc1cc(O)ccc1N/C=C1\CCCC1=O` was 21 µM (active).
With `COc1cc(CNC2CCCCC2OC)cc(OC)c1` (stereo unspecified), the IC50 result is “inactive”.
Same read-out and setting: next, `CCOc1ccc(Nc2n[nH]c(=S)s2)cc1`: 42.5 µM (active); `Oc1ccc(/C=N/Nc2cc(N3CCOCC3)nc(N3CCOCC3)n2)cc1O`: 75.5 µM (active).
For `N=C1/C(=C\c2ccc(Br)o2)C(=O)N=C2SC(CC(=O)N3CCOCC3)=NN12`, the IC50 result was “inactive”.
As to `Cc1ccc(NCCN(C)C)c2c(=O)c3cc(O)ccc3sc12`, the IC50 is 46.3 µM (active).
In the case of `O=C(O)c1cccc2cccc(-c3c4ccc(=O)c(O)c-4oc4c(O)c(O)ccc34)c12`, the IC50 result is “inactive”.
Same read-out and setting: the value for `O=c1oc2ccccc2c2c1C(c1ccc(Cl)cc1)Nc1ccc3ccccc3c1-2` (stereo unspecified) was “inactive”.
As for `O=C(NN=Cc1ccc(O)cc1)c1ccccc1NS(=O)(=O)c1cccs1`, the concentration for half-maximal inhibition (IC50) was 75.6 µM (active).
Same read-out and setting: next, `O=[S@]1Oc2ccccc2-c2ccccc21`: “inactive”.
On the same count and under the same terms, the value for `O=C1CCCC2=C1Sc1ccc(Cl)cc1N2` was 65.6 µM (active); that for `C=CCNC(=S)N1CCN(Cc2ccc3c(c2)OCO3)CC1` was “inactive”.
Same read-out and setting: the value for `COc1ccc(N2C(=O)/C(=C/N(C)C)NC2=S)cc1` was 77.5 µM (active).
`C=CCc1cc(Cl)ccc1OCCN(C)C`: the IC50 entry was “inactive”.
Still for that read-out and setting: next, `CCC(=O)c1ccccc1OCCN1CCN(CC)CC1`: “inactive”.
With `COc1cc2c(cc1NC(=S)Nc1ccccc1C)oc1ccccc12`, the half-maximal inhibitory concentration (IC50) is 41.1 µM (active).
Same read-out and setting: the value for `COc1cc(/C=C/C(=O)OCC(=O)NNC(=O)c2cc(Cl)ccc2OC)ccc1O` was 55.8 µM (active).
Still for that read-out and setting: next, `Cc1nnc(N=c2ssnc2Cl)o1`: “inactive”; `Cc1cc(/C=C(\C#N)C(=O)N2CCCCC2)cc(C)c1O`: 56.9 µM (active); `COc1cccc(CNCc2ccco2)c1O`: “inactive”.
On to `O=C(Nc1ccc(N2CCCCCC2)cc1)c1ccc[nH]1`, for which the half-inhibitory concentration (IC50) was 38.8 µM (active).
On the same count and under the same terms, next, `COc1ccccc1CNCC(=O)N1CC(=O)Nc2ccccc21`: “inactive”.
Turning to `CCCN1C(=O)/C(=C/c2cc(C)n(C)c2C)SC1=Nc1ccc(OCC)cc1`, the IC50 entry is “inactive”.
Still for that read-out and setting: next, `COc1cc(/C=C2\SC(=Nc3c(C)n(C)n(-c4ccccc4)c3=O)NC2=O)ccc1O`: 44.4 µM (active).
On the same count and under the same terms, next, `Cc1nc(N)sc1-c1ccccc1`: 80.8 µM (active); `Cn1cccc1/C=N/N1CCN(c2ccccc2)CC1`: 78.7 µM (active).
The same measure, in the same setting: next, `COc1cc(/C=C2/SC(=Nc3ccc(O)cc3)NC2=O)ccc1O`: 27.2 µM (active).
As for `CN(C)c1cc2c3ccccc3n(C)c2cc1N`, the IC50 is 13.4 µM (active).
`COc1ccc2c3c(cccc13)N(C)N=C2C`: the inhibition is 1.94% [at 40 µM].
With `O=C(CN1CCCCCC1)NCC1CCCO1` (stereo unspecified), the IC50 entry is “inactive”.
The same measure, in the same setting: the value for `C/C(CC(=O)Nc1ccc(N(C)C)cc1)=N\NC(=O)c1ccc([N+](=O)[O-])cc1` was 59.5 µM (active); that for `Cc1ccc(C2=NN=C(NC(=O)CSc3nncn3C)SC2)cc1` was “inactive”.
Turning to `CC(C(=O)NC1CCCCC1)N1CCN(C)CC1` (stereo unspecified), the IC50 entry is “inactive”.
In the case of `Nc1cccc2c(O)cc(S(=O)(=O)O)cc12`, the IC50 entry was “inactive”.
Still for that read-out and setting: the value for `CN1CCN(/N=C/c2nc(-c3ccccc3)n3ccccc23)CC1` was 35.6 µM (active); that for `CCOc1cc(/C=N/NC(=O)C(=O)N2CCCC2)ccc1O` was 60.6 µM (active); that for `CC(=O)Nc1ccc(Nc2ccccc2)cc1` was 75.5 µM (active).
The same measure, in the same setting: next, `O=c1[nH][nH]cc1C=Nc1ccc(Cl)cc1Cl`: “inactive”; `O=C(/C=C/c1ccc(O)c(O)c1)c1ccc(S(=O)(=O)N2CCCCCC2)cc1`: “inactive”; `COc1ccc(NC(=O)c2cc3ccc(O)cc3o/c2=N\O)cc1`: 57.4 µM (active).
As to `COc1cc(N)c2ncccc2c1OC`, the IC50 is 63.8 µM (active).
The same measure, in the same setting: next, `Cc1ccc(-c2n[nH]c(=S)n2/N=C/c2ccc(C(=O)O)cc2)cc1`: 69.7 µM (active); `OC(CNCC1COc2ccccc2O1)COCc1cccs1` (stereo unspecified): “inactive”; `CC(=O)N1CCN(c2ccc(NCc3ccc4c(c3)OCO4)cc2)CC1`: 9.9 µM (active).
Still for that read-out and setting: next, `COc1ccc(N2CCN(C(=O)c3ccc(CS(=O)c4cccc(Cl)c4)o3)CC2)cc1` (stereo unspecified): “inactive”.
Same read-out and setting: the value for `C=C1c2c(Cl)ccc(O)c2C(O)=C2C(=O)[C@]3(O)C(O)=C(C(N)=O)C(=O)[C@@H](N(C)C)[C@@H]3[C@@H](O)C12` (stereo partly specified) was “inactive”; that for `COc1cc(/C=N/NC(=O)c2nc(C)cc(C)n2)ccc1O` was 37.3 µM (active); that for `O=C1c2ccccc2C(=O)N1/N=C/c1ccc(O)c(O)c1` was 33.2 µM (active).
For `O=C(O)c1cccc(N/N=C/c2cccs2)c1`, the half-inhibitory concentration (IC50) is 62.5 µM (active).
On the same count and under the same terms, next, `Oc1ccc(Br)cc1C=Nc1ccc2[nH]ncc2c1`: 48.2 µM (active).
On the same count and under the same terms, next, `COc1ccc(NC2CCCN(C(=O)c3ccccc3C(F)(F)F)C2)cc1` (stereo unspecified): 76.2 µM (active).
